Measured values published in PubChem BioAssay AID686971 (National Center for Advancing Translational Sciences (NCATS), 2013).
Among all 360,000 compounds or so, about 7,500 (2.1%) were called active. A call without a number means that no potency is given here. About 8% were inconclusive and are not listed. This is one part of a sample in which actives are shown more often than they occur. A number with no mark means an inactive call. Calls come from the whole dose curve; as a rule, active = well fitted cell-killing curve with a large enough effect; inconclusive = small, poorly fitted or top-dose-only effect, or effect the other way, or another doubt; inactive = no such curve, though single readings can be large or run the other way.

Experiment: qHTS for induction of synthetic lethality in tumor cells producing 2HG: qHTS for the HT-1080-IDH1KD cell line
Details: HT-1080 IDH1 knockdown viability, ATP luminescence, 48 h; series mostly up to 46.1 µM
Summary of the method: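 Using the IDH1-knockdown HT-1080 line run in the same batch and compound series as the NT line, viability after 48 h at 37 °C was determined by CellTiter-Glo luminescence and expressed as % activity.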
Potency is the fitted concentration of half-maximal effect.

Structure (SMILES) | Potency | activity, negative = toxicity
CSc1ccccc1-c1nnc(-c2ccc(Cl)cc2)o1 |  | -1.6% [at 9.24 µM]
COc1cccc(/C=N/Nc2cc(C)nc(-c3ccccc3O)n2)c1O | 6.51 µM (active) | 
O=S1(=O)CC(N2CCN(Cc3ccccc3F)CC2)CN1Cc1cn(Cc2ccccc2)nn1 (configuration not stated) | inactive | 
Cc1cc(C(C)(C)C)cc(C)c1N | inactive | 
O=C(NCCc1ccc(Cl)cc1)c1cccc(N2CCCC2=O)c1 | inactive | 
Cc1occc1C(=O)NNC(=S)NCC(C)C | inactive | 
O=C(Nc1ccc(F)cc1)Nc1nnc([C@H]2C[C@H](O)[C@@H](CO)O2)s1 | inactive | 
Cc1[nH]n(C)c(=O)c1C(=O)c1c(-c2c(Cl)cccc2Cl)noc1C | 16.4 µM (active) | 
CC1(C)CC(N2CCN(C(c3ccccc3)c3ccccc3)CC2)=CC(=[N+]2CCCCC2)C1 | 2.59 µM (active) | 
Cc1cc(C)n2c(Nc3c(C)cccc3C)c(CCc3ccccc3)nc2n1 | inactive | 
Cc1cc(NC(=O)/C=C/C(=O)N(c2ccccc2C)C(C(=O)NC2CCCC2)c2ccc(F)cc2)no1 (configuration not stated) | 10 µM (active) | 
CC(=O)c1ccc(OCC(=O)N(C)C2CCS(=O)(=O)C2)cc1 (configuration not stated) | inactive | 
COc1ccc(C(CCN(Cc2ccc(OC)c(OC)c2)C(=O)CCl)c2ccccc2)cc1 (configuration not stated) | 16.4 µM (active) | 
CC(C)c1cc(C(=O)N(C)C2CCCN(Cc3ccccc3F)C2)n(C)n1 (configuration not stated) | inactive | 
COc1ccc2c(c1)C(C)=CC(C)(C)N2C(=O)Nc1ccccc1 | inactive | 
CCN(CC)C(=O)C(C)N1c2cccc3cccc(c23)S1(=O)=O (configuration not stated) | inactive | 
Cc1cc(Br)cn2c(Cc3ccccc3C(F)(F)F)c(-c3ccc(Cl)cc3)nc12 | inactive | 
Cc1cccc(CNC(=O)c2sc(=O)n(Cc3ccccc3C)c2C)c1 | inactive | 
CC(C)(C)Cc1c(C2CCCCC2)nc2ccc(Br)cn12 | inactive | 
CC(=O)NC(c1ccccc1)c1nc(-c2ccccc2C)cs1 (configuration not stated) | inactive | 
Nc1nc(SCC(=O)NCCN2CCOCC2)nc2sc3c(c12)CCC3 | inactive | 
C=CCNC(=O)/C(=C\c1cccc([N+](=O)[O-])c1)NC(=O)c1ccccc1 | inactive | 
COC(=O)c1ccccc1NS(=O)(=O)c1ccc2[nH]c(=O)[nH]c2c1 | inactive | 
C[C@H](CO)N1C[C@H](C)[C@@H](CN(C)C(=O)c2cnccn2)Oc2ncc(Br)cc2C1=O | inactive | 
Cc1cccc2nc(CSc3nc4[nH]ncc4c(=O)n3-c3cccc(Cl)c3)cc(=O)n12 | inactive | 

Structure (SMILES) | Potency | activity, negative = toxicity
COc1ccc(C(N)c2csc(NC(=O)Nc3cccc(C(F)(F)F)c3)n2)cc1 (configuration not stated) | 18.4 µM (active) | 
CCNC(=S)Nc1ccc(OC(F)(F)F)cc1 | inactive | 
Cc1ccc(S(=O)(=O)NC2CCCCCC2)cc1 | inactive | 
C/C(=N/Nc1ccc(Cl)cc1)c1cnnc(-c2ccccc2)n1 | inactive | 
CS(=O)(=O)N1CCCCC1c1cc(C(=O)NCc2ccccc2)no1 (configuration not stated) | inactive | 
COc1ccc(S(=O)(=O)N(C)C[C@H]2OCc3cnnn3CCCC(=O)N([C@H](C)CO)C[C@H]2C)cc1 | inactive | 
Cc1ccc(C)c(NC(=O)CCC(=O)NNC(=O)c2cccs2)c1 | inactive | 
O=C(COc1ccc(Br)cc1)OCC(=O)c1ccc[nH]1 | inactive | 
COC(=O)C[C@H]1C[C@@H]2c3cc(N(C)C)ccc3O[C@@H]2[C@H](CO)O1 | inactive | 
COC(=O)Cn1cc(/C=C/[N+](=O)[O-])c2ccccc21 | 23.1 µM (active) | 
CC1CCCCC1NC(=O)/C(C#N)=C/C=C/c1ccccc1[N+](=O)[O-] (configuration not stated) | 4.61 µM (active) | 
COc1cc(NC(=O)c2[nH]cnc2C(N)=O)cc(C(=O)Nc2cccc(C(F)(F)F)c2)c1 | 20.6 µM (active) | 
CC(C)/C=N/NC(=O)c1cc(Br)ccc1O | inactive | 
CCc1nc2ccc(C(=O)N3CCN(S(=O)(=O)CC)CC3)cn2c1N(C=O)CCC(C)C | inactive | 
CC[C@]1(O)CC2CN(CCc3c([nH]c4ccccc34)[C@@](C(=O)OC)(c3cc4c(cc3OC)N(C=O)[C@H]3[C@@](O)(C(=O)OC)[C@H](OC(C)=O)[C@]5(CC)C=CCN6CC[C@]43[C@@H]65)C2)C1 (some centres not stated) | 0.184 µM (active) | 
O=C(Nc1ccc(OC(F)(F)F)cc1)c1ccc2c(c1)no[n+]2[O-] | 11.6 µM (active) | 
c1csc(CN2CCN(Cc3cccs3)C2c2cccs2)c1 |  | -1.16% [at 9.24 µM]
Cc1c(NC(=O)COC(=O)/C=C/c2cccc(F)c2)c(=O)n(-c2ccccc2)n1C | inactive | 
Cc1cc(C)n(-c2ccc(C(=O)O)cc2[N+](=O)[O-])n1 | inactive | 
O=C(Nc1cccc2cccnc12)c1ccc2sc([C@H]3C[C@H](O)[C@@H](CO)O3)nc2c1 | inactive | 
CC1(C(=O)NS(=O)(=O)c2ccccc2)CCN1C(=O)C/C=C/c1ccccc1 (configuration not stated) | inactive | 
CC1=C(C(=O)N(C)C)CC(CC(=O)NCCc2ccccn2)C(=O)N1CCC1=CCCCC1 (configuration not stated) | inactive | 
CCCCN(CCCC)CC(O)Cn1c2ccccc2c(=O)c2ccccc21 (configuration not stated) | inactive | 
COc1ccc(NC(=O)C[C@H]2C(=O)N(CCc3ccccc3)C[C@@H]2C)cc1 | inactive | 
CC(OC(=O)c1ccc2ccccc2n1)C(=O)c1ccccc1 (configuration not stated) | inactive | 

Structure (SMILES) | Potency | activity, negative = toxicity
CC1(C)OC(=O)C2=C(CC(c3ccccc3)OC2CCc2ccccc2)O1 (configuration not stated) | inactive | 
CCCc1ccc(C(O)c2ncc(-c3cccc(OC)c3)[nH]2)cc1 (configuration not stated) | inactive | 
C/C(=N\Nc1ccc(Cl)nn1)c1ccccc1O | 3.26 µM (active) | 
CSc1ncnc2c1ncn2CCCNCC1CCCCC1 | inactive | 
O=C(Nc1ccc(O)cc1)c1ccc(NC(=O)c2ccco2)cc1 | 13 µM (active) | 
CC(C)OC(=O)c1ccc(NCc2cc(O)ccc2O)cc1Cl | 23.1 µM (active) | 
C[C@H]1CN(c2ccc(Br)cc2)C(=O)[C@@H]1CC(=O)Nc1ccc(Br)cc1 | inactive | 
CC1CN(C(=O)CCC(=O)NC2CCN(Cc3ccccc3)CC2)c2ccccc2O1 (configuration not stated) | inactive | 
COc1ccc(-c2csc(C(O)c3cccc(Cl)c3)n2)cn1 (configuration not stated) | inactive | 
O=C(CC(O)(C(F)(F)F)C(F)(F)F)Nc1ccc(Cl)c(Cl)c1 | 11.6 µM (active) | 
Cc1ccc(-c2nn(-c3ccccc3)cc2C(=O)NCCCN2CCCC2=O)cc1 | inactive | 
CCOC(=O)[C@H]1Nc2ccc(Cl)cc2[C@@H]2[C@H]1C1CC(c3ccccc31)N2C(=O)OCc1ccccc1 (some centres not stated) | inactive | 
O=C(CC[C@H]1O[C@@H](n2ccc(=O)[nH]c2=O)[C@H](O)[C@@H]1O)N[C@H](Cc1ccccc1)C(=O)NCCCN1CCCC1=O | inactive | 
O=C(CSc1ncn[nH]1)Nc1nc2c(F)c(F)c(F)cc2s1 | inactive | 
COc1ccccc1CNC(=O)c1cc(=O)c2ccccc2o1 | inactive | 
CCn1c(C(O)c2cc(OC)ccc2OC)nc2ccccc21 (configuration not stated) | inactive | 
Cc1c(C(=O)Nc2ccccn2)oc2ccc(Br)cc12 | inactive | 
Cc1cccc(CN2CCN(C3CN(Cc4cn(Cc5ccccc5F)nn4)S(=O)(=O)C3)CC2)c1 (configuration not stated) | inactive | 
Cc1cc(NC(=O)CCC(=O)N(c2cccc(F)c2)C(C(=O)NC2CCCC2)c2ccncc2)no1 (configuration not stated) | inactive | 
COc1cccc(CNC(=O)Cc2csc(Nc3nc(=S)[nH]c4ccccc34)n2)c1 | inactive | 
COc1cc(NC(=O)c2cncc(-c3ccc(C#N)cc3)c2)cc(C(=O)Nc2cccc(C(F)(F)F)c2)c1 | inactive | 
Cc1ccccc1OCC(=O)Nc1ccc(N2CCN(C(=O)C(C)C)CC2)c(Cl)c1 | 13 µM (active) | 
O=C(CNC(=O)N1CC(=O)Nc2ccccc21)Nc1ccc(Br)cc1F | inactive | 
OC(c1ccccc1)c1nc(-c2cnc3ccccc3c2)cs1 (configuration not stated) | inactive | 
Cc1ccc([C@@H]2CC(=O)[C@@H]3CN(S(=O)(=O)c4ccc(C)cc4)[C@H](c4ccccc4F)C[C@@H]3N2S(=O)(=O)c2ccc(Cl)cc2)cc1 | inactive | 

Structure (SMILES) | Potency | activity, negative = toxicity
CSc1ncc(Cl)c(C(=O)Nc2cc(C)ccc2C)n1 | inactive | 
CCCC(=O)N1CCC1(C)C(=O)Nc1ccc(-n2cncn2)cc1 (configuration not stated) | inactive | 
O=C(COC(=O)CCc1c[nH]c2ccccc12)Nc1cccc(Cl)c1 | inactive | 
CC(C)Cn1cc(-c2cncc3nccn23)cn1 | inactive | 
CC[C@H]1CN2CCc3cc(OC)c(OC)cc3[C@@H]2C[C@@H]1C[C@H]1NCCc2cc(OC)c(OC)cc21 | 0.13 µM (active) | 
C[C@H](CO)N1C[C@H](C)[C@@H](CN(C)S(=O)(=O)c2ccc(Oc3ccccc3)cc2)OCc2cn(nn2)CCCC1=O | inactive | 
Cc1cc(C(=O)CCC(=O)NNC(=O)c2ccccc2O)c(C)s1 | inactive | 
CCCCNC(=O)C[C@@H]1C[C@@]2(C(=O)OC)CC(C)(C)CC=C2N(Cc2ccco2)C1=O | inactive | 
CCOC(=O)N1CCN(C(=O)C2CCN(S(=O)(=O)c3cc(Cl)ccc3OCC)CC2)CC1 | inactive | 
N=C1C(c2nc3ccccc3[nH]2)=C(O)CN1NC(=O)c1c[nH]c2ccccc12 | inactive | 
O=C(NN=Cc1ccc2c(c1)CCC2)c1ccccc1O | inactive | 
CC(=O)NN1C(=O)c2ccccc2NC1c1ccccc1 (configuration not stated) | inactive | 
COC(=O)[C@]12CCCCC=C1N(Cc1ccc3c(c1)OCO3)C(=O)[C@H](CC(=O)NCc1cccs1)C2 | inactive | 
CCOC(=O)c1cnc(-n2nc(C)cc2C)nc1NNc1cc(C)nc(-c2ccccc2)n1 | inactive | 
COCCNc1ncnc2c1ncn2[C@H]1CN(Cc2ccc(OC)cc2)C[C@@H](CO)O1 | inactive | 
O=C(Nc1ccc(Cl)cc1)Nc1nnc(/C=C/c2ccccc2)s1 | inactive | 
CCCCCCN1C[C@@H](O)[C@H](n2cc(COC(=O)c3ccccc3)nn2)C[C@@H]1c1ccc(Cl)cc1 | inactive | 
Cc1ccc(S(=O)(=O)N2CCC(=O)N([C@H](COCc3ccccc3)C(C)C)CC2)cc1 | inactive | 
CC(C)c1ccccc1OCC(O)CN(CC(O)COc1cccc2ccccc12)C(C)C (configuration not stated) | 25.9 µM (active) | 
O=C1OCCC1=COCCCCOC=C1CCOC1=O | inactive | 
Cc1noc(C)c1-c1ccc(C(=O)NCc2ccncc2)c2occc12 | inactive | 
Cc1[nH]n(-c2ccc(Cl)cc2)c(=O)c1/C=N/n1c(C)nc2ccccc2c1=O | 16.4 µM (active) | 
